# Data: publication PMC7862700, “An all-to-all approach to the identification of sequence-specific readers for epigenetic DNA modifications on cytosine”
# Legend:
# Experiment in all cases: DAPPL (digital affinity profiling via proximity ligation, sequencing); 10 mM Tris-HCl pH 7.5, 50 mM NaCl, 1 mM DTT, 4% glycerol, room temperature, 30 min; GST-TFs on glutathione beads, 16-mer random dsDNA library, 0.1% formaldehyde crosslink after washing; high values mean tight binding
# FEV = molecular target: T1, FEV (Homo sapiens, UniProt Q99581 1-238); details: protein: recombinant; tags: N-terminal GST; dsDNA, one strand shown
# T1 sequence: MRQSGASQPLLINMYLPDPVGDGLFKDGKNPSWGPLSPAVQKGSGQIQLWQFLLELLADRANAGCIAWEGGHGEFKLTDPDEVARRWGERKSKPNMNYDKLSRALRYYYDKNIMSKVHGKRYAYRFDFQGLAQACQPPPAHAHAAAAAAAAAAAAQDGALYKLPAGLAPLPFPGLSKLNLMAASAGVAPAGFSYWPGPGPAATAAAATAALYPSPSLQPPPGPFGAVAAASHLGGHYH
# Summary of the method: (§1)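 Binding signal is each hexamer's read frequency for a factor divided by its frequency in the tag-only sample. The factors were GST-fused human transcription factors from yeast, captured on glutathione beads, DNA-barcoded and pooled with that sample. Pools were incubated with 200 nmole of a random double-stranded 16-mer DNA library in Tris/NaCl/DTT/glycerol buffer at room temperature for 30 min, then washed, crosslinked with 0.1% formaldehyde, proximity-ligated with BsaI/T4 ligase (1 h, 37 °C), PCR-amplified and sequenced on an Illumina NextSeq500.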
# ETV5 = ETV5 (Homo sapiens, UniProt P41161 1-510); details: protein: recombinant; tags: N-terminal GST; dsDNA, one strand shown
# Summary of the method: as §1
# HSF1 = HSF1 (Homo sapiens, UniProt Q00613 1-529); details: protein: recombinant; tags: N-terminal GST; chain copies: 3; dsDNA, one strand shown
# Summary of the method: as §1
# SPIC = molecular target: T2, SPIC (Homo sapiens, UniProt Q8N5J4 1-248); details: protein: recombinant; tags: N-terminal GST; dsDNA, one strand shown
# T2 sequence: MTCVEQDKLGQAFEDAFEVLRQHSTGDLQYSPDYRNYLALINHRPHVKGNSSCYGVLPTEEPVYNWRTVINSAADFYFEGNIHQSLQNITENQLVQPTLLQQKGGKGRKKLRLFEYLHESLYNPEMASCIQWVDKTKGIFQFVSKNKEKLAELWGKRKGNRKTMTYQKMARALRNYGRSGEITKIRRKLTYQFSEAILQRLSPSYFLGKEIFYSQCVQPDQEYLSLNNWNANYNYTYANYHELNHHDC
# Summary of the method: as §1
# ELF4 = ELF4 (Homo sapiens, UniProt Q99607 1-663); details: protein: recombinant; tags: N-terminal GST; dsDNA, one strand shown
# Summary of the method: as §1
# ELK4 = molecular target: T3, ELK4 (Homo sapiens, UniProt P28324-2 1-405); details: protein: recombinant; tags: N-terminal GST; dsDNA, one strand shown
# T3 sequence: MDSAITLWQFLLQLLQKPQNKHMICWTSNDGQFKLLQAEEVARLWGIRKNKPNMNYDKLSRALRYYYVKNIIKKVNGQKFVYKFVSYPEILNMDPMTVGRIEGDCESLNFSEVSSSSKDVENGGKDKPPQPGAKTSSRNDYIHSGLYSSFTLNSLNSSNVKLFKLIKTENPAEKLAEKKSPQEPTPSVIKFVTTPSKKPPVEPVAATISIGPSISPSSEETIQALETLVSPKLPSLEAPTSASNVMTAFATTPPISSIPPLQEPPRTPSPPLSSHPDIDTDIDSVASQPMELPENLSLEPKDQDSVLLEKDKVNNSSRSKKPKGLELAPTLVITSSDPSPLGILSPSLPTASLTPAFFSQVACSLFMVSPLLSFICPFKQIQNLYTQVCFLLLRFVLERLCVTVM
# Summary of the method: as §1
# ETV2 = molecular target: T4, ETV2 (Homo sapiens, UniProt O00321 1-342); details: protein: recombinant; tags: N-terminal GST; dsDNA, one strand shown
# T4 sequence: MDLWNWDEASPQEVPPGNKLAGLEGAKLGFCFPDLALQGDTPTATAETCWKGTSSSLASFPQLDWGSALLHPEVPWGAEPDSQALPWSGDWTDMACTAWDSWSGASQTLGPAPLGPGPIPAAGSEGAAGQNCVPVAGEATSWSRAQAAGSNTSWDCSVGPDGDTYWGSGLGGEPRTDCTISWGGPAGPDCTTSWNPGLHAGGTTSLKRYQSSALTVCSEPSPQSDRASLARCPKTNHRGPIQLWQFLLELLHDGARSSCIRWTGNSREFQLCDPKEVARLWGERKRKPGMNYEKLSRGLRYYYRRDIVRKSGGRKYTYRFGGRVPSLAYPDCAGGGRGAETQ
# Summary of the method: as §1
# ELF3 = molecular target: T5, ELF3 (Homo sapiens, UniProt P78545 1-371); details: protein: recombinant; tags: N-terminal GST; dsDNA, one strand shown
# T5 sequence: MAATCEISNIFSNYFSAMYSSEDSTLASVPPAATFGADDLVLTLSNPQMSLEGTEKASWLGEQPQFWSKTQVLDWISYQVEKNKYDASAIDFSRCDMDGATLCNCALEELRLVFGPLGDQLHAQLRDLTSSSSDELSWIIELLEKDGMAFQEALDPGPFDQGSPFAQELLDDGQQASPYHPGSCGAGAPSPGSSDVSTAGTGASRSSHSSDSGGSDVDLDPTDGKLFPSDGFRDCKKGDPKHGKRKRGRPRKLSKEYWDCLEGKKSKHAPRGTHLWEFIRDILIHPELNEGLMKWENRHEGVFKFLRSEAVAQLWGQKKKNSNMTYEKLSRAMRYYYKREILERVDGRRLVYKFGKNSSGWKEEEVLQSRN
# Summary of the method: as §1
# CRX = CRX (Homo sapiens, UniProt O43186 1-299); details: protein: recombinant; tags: N-terminal GST; dsDNA, one strand shown
# Summary of the method: as §1
# ETV1 = ETV1 (Homo sapiens, UniProt P50549 1-477); details: protein: recombinant; tags: N-terminal GST; dsDNA, one strand shown
# Summary of the method: as §1
# ERF = molecular target: T6, ERF (Homo sapiens, UniProt P50548 1-548); details: protein: recombinant; tags: N-terminal GST; dsDNA, one strand shown
# T6 sequence: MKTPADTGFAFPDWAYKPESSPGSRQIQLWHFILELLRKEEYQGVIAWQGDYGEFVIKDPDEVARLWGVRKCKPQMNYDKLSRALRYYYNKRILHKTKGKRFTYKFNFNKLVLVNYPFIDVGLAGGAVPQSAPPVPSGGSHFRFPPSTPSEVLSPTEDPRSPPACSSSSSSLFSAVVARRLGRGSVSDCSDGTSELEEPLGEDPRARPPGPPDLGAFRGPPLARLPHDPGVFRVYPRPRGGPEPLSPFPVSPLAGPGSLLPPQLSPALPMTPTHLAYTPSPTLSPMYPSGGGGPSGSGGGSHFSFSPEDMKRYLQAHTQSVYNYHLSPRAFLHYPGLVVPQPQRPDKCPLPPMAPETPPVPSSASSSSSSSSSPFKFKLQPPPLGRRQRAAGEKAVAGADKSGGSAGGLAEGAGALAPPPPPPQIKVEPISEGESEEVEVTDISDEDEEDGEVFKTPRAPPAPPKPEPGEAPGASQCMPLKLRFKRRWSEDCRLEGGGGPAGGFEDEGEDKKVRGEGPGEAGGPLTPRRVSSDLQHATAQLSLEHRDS
# Summary of the method: as §1
# ETV3L = molecular target: T7, ETV3L (Homo sapiens, UniProt Q6ZN32 1-361); details: protein: recombinant; tags: N-terminal GST; dsDNA, one strand shown
# T7 sequence: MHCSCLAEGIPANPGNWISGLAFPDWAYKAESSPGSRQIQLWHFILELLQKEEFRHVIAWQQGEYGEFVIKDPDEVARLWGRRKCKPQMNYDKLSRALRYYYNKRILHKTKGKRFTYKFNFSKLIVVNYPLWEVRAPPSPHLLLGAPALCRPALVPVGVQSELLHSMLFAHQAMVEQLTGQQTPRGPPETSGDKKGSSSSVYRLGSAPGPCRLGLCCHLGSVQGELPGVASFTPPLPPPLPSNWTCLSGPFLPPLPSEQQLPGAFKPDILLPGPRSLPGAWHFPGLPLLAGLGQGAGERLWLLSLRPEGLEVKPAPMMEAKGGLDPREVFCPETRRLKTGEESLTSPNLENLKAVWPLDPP
# Summary of the method: as §1
# ETS2 = molecular target: T8, ETS2 (Homo sapiens, UniProt P15036 1-469); details: protein: recombinant; tags: N-terminal GST; dsDNA, one strand shown
# T8 sequence: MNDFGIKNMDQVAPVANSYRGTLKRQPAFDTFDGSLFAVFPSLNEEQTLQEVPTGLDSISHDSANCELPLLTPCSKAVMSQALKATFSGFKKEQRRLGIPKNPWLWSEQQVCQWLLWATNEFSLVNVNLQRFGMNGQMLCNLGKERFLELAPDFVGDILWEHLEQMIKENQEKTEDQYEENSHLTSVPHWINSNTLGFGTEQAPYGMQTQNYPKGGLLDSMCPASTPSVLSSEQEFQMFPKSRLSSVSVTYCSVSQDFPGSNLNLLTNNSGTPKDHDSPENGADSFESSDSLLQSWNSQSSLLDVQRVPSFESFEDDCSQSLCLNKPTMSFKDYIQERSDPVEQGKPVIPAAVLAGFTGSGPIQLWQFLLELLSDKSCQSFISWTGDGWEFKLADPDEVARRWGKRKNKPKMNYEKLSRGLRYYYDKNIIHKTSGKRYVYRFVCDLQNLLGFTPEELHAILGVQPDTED
# Summary of the method: as §1
# SPDEF = molecular target: T9, SPDEF (Homo sapiens, UniProt O95238 1-335); details: protein: recombinant; tags: N-terminal GST; dsDNA, one strand shown
# T9 sequence: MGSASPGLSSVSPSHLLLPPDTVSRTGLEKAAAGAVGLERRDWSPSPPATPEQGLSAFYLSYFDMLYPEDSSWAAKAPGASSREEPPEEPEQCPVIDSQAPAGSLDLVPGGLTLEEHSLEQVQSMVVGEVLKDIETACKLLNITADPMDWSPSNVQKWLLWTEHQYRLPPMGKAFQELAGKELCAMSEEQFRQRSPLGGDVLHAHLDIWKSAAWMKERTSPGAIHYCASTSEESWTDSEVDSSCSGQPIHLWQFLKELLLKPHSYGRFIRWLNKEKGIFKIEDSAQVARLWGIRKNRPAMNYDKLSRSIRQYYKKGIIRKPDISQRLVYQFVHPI
# Summary of the method: as §1
# ETV7 = molecular target: T10, ETV7 (Homo sapiens, UniProt Q9Y603 1-341); details: protein: recombinant; tags: N-terminal GST; dsDNA, one strand shown
# T10 sequence: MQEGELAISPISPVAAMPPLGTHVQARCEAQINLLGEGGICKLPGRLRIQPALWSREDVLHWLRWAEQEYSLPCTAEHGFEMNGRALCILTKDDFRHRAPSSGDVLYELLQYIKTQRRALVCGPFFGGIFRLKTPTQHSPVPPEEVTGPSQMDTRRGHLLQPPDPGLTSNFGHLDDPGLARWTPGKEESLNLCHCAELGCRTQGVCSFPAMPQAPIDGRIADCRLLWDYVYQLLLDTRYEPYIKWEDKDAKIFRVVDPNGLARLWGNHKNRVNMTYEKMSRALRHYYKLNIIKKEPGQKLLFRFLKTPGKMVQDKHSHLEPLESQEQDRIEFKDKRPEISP
# Summary of the method: as §1
# ELF5 = molecular target: T11, ELF5 (Homo sapiens, UniProt Q9UKW6-2 1-255); details: protein: recombinant; tags: N-terminal GST; dsDNA, one strand shown
# T11 sequence: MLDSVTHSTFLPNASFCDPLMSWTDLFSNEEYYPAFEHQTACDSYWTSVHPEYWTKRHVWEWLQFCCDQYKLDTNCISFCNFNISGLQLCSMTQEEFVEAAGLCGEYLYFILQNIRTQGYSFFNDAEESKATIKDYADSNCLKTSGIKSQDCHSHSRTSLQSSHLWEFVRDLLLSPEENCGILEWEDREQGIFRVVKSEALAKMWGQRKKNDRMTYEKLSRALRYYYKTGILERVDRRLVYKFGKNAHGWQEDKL
# Summary of the method: as §1
# ETV3 = molecular target: T12, ETV3 (Homo sapiens, UniProt P41162-2 1-143); details: protein: recombinant; tags: N-terminal GST; dsDNA, one strand shown
# T12 sequence: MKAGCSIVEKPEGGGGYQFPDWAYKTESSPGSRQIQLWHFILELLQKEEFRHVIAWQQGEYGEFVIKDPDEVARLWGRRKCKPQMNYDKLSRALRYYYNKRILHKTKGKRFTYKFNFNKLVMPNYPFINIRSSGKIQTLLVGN
# Summary of the method: as §1
# ETV6 = ETV6 (Homo sapiens, UniProt P41212 1-452); details: protein: recombinant; tags: N-terminal GST; dsDNA, one strand shown
# Summary of the method: as §1
# Sequence of ETV1 (P50549 whole entry): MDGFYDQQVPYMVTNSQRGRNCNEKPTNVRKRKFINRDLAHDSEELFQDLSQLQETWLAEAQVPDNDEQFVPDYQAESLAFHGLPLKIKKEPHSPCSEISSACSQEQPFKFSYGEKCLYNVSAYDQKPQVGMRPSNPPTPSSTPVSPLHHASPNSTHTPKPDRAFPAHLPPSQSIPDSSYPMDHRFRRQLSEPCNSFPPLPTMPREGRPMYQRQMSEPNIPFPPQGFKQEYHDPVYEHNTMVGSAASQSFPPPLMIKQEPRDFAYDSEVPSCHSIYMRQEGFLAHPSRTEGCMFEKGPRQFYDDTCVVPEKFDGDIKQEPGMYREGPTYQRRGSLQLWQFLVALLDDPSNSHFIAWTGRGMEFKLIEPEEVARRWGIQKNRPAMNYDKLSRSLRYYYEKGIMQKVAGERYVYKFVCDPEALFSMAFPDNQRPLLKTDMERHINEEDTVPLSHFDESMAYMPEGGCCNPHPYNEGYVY
# Sequence of ETV5 (P41161 whole entry): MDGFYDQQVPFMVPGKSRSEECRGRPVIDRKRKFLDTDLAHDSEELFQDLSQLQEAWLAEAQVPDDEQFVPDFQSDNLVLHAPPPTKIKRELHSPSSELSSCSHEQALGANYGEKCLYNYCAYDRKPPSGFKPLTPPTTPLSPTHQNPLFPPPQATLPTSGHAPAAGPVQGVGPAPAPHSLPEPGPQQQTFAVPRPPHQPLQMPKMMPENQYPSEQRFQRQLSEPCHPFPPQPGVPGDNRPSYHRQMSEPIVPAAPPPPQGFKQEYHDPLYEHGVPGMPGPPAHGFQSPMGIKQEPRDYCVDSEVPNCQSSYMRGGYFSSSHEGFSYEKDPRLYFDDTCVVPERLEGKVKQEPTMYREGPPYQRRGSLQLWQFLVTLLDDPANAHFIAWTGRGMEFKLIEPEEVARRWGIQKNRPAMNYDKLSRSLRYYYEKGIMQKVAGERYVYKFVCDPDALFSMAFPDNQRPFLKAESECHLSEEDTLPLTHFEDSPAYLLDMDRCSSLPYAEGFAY
# Sequence of CRX (O43186 whole entry): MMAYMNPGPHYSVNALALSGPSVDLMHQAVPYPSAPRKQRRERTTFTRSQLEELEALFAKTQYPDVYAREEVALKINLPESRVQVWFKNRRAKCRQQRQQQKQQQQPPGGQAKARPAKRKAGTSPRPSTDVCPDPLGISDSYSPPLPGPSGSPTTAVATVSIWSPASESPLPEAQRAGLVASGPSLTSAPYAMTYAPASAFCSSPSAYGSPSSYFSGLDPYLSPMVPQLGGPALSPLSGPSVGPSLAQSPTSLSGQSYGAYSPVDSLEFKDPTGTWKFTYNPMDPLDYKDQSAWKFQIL
# Sequence of ELF4 (Q99607 whole entry): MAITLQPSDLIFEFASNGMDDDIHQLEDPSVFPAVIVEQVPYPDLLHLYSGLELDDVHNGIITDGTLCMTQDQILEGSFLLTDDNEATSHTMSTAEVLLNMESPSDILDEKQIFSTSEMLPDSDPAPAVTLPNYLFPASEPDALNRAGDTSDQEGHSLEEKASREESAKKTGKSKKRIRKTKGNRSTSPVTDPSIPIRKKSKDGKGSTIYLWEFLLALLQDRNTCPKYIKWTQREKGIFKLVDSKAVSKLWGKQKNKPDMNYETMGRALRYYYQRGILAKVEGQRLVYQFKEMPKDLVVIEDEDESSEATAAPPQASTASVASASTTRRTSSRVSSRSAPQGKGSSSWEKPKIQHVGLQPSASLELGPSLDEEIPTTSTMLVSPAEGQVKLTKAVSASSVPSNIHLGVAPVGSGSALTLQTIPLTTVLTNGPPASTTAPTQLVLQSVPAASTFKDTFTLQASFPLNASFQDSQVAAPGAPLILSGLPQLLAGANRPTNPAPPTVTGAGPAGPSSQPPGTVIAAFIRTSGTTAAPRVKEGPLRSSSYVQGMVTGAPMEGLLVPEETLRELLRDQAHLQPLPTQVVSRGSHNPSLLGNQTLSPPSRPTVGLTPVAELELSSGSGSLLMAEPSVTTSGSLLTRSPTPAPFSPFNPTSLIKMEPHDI
# Sequence of HSF1 (Q00613 whole entry): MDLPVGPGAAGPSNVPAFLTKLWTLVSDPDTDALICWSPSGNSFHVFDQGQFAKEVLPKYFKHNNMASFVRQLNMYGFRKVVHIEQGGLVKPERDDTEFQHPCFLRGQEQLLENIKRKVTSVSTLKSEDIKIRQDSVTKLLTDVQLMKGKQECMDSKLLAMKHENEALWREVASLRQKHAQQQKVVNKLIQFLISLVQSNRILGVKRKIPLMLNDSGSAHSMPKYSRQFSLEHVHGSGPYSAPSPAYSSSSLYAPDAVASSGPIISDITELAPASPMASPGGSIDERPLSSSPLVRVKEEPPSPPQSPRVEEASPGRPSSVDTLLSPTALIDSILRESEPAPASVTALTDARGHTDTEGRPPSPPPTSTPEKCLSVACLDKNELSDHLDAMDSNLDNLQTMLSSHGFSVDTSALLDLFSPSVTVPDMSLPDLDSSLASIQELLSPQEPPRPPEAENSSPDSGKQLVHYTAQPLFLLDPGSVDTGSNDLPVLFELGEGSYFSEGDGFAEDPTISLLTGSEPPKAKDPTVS
# Sequence of ETV6 (P41212 whole entry): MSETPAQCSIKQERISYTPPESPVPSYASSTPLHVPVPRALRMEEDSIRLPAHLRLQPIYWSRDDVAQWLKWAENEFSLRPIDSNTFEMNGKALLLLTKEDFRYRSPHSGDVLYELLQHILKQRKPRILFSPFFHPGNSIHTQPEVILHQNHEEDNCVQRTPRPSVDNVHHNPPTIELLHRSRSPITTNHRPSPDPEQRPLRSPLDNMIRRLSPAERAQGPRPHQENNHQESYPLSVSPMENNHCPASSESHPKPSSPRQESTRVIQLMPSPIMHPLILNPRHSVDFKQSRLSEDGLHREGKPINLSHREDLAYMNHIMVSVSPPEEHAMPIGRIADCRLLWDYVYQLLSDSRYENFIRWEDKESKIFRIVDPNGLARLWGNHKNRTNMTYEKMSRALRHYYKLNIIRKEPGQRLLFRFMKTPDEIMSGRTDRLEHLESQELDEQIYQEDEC
sequence,measurement,setting,value
TCCTAA,binding signal,FEV,"1.41 fold enrichment (6-mer frequency, TF over GST control)"
same,binding signal,ETV5,"1.4 fold enrichment (6-mer frequency, TF over GST control)"
same,binding signal,HSF1,"1.66 fold enrichment (6-mer frequency, TF over GST control)"
same,binding signal,SPIC,"1.38 fold enrichment (6-mer frequency, TF over GST control)"
same,binding signal,ELF4,"1.44 fold enrichment (6-mer frequency, TF over GST control)"
same,binding signal,ELK4,"1.39 fold enrichment (6-mer frequency, TF over GST control)"
same,binding signal,ETV2,"1.47 fold enrichment (6-mer frequency, TF over GST control)"
same,binding signal,ELF3,"1.57 fold enrichment (6-mer frequency, TF over GST control)"
same,binding signal,CRX,"2.09 fold enrichment (6-mer frequency, TF over GST control)"
same,binding signal,ETV1,"1.32 fold enrichment (6-mer frequency, TF over GST control)"
same,binding signal,ERF,"1.55 fold enrichment (6-mer frequency, TF over GST control)"
same,binding signal,ETV3L,"1.36 fold enrichment (6-mer frequency, TF over GST control)"
same,binding signal,ETS2,"1.49 fold enrichment (6-mer frequency, TF over GST control)"
same,binding signal,SPDEF,"1.6 fold enrichment (6-mer frequency, TF over GST control)"
same,binding signal,ETV7,"1.48 fold enrichment (6-mer frequency, TF over GST control)"
same,binding signal,ELF5,"1.5 fold enrichment (6-mer frequency, TF over GST control)"
same,binding signal,ETV3,"1.45 fold enrichment (6-mer frequency, TF over GST control)"
same,binding signal,ETV6,"1.55 fold enrichment (6-mer frequency, TF over GST control)"
